Assay results taken from the supplement of paper PMC13380429.

test system: Vero E6 infected with SARS-CoV-2; test: morphology score (similarity to uninfected cells); higher = more like uninfected cells; conditions: 24 h

| Structure (SMILES) | morphology score |
| --- | --- |
| N[C@@H]1c2cccnc2[C@H](OC(=O)N2CCC(n3c(=O)[nH]c4ncccc43)CC2)CC[C@H]1c1cccc(F)c1F [rimegepant] (10 µM) | 0.177 |
| Cc1cc(C)c2nc(-c3ccccn3)cc(C(=O)Nc3ccc(S(=O)(=O)Nc4onc(C)c4C)cc3)c2c1 (10 µM) | -0.319 |
| O=C1C2CCN(CC2)C1(CO)CO (10 µM) | 0.273 |
| N#Cc1c[nH]c2c(C(=O)N3CCN(CCc4ccc(F)cc4)CC3)cccc12 [pruvanserin] (10 µM) | 0.117 |
| Nc1ncnc2c1ncn2[C@@H]1O[C@H](COP(=O)(O)OP(=O)(O)OP(=O)(O)OP(=O)(O)OC[C@H]2O[C@@H](n3cnc4c(N)ncnc43)[C@H](O)[C@@H]2O)[C@@H](O)[C@H]1O [diadenosine-tetraphosphate] (10 µM) | 0.0713 |

test system: Vero E6 infected with SARS-CoV-2; test: SARS-CoV-2 infection rate relative to infected DMSO; higher = more infection, active = 60 or less; conditions: 24 h

| Structure (SMILES) | SARS-CoV-2 infection rate |
| --- | --- |
| CCCC[P+](CCCC)(CCCC)Cc1ccc(NC(=O)[C@H](Cc2ccc3ccccc3c2)N/C(=N/C2CCCCC2)NC2CCCCC2)cc1 (10 µM) | 92% (inactive) |
| OC[C@H]1O[C@H](O[C@]2(CCl)O[C@H](CCl)[C@@H](O)[C@@H]2O)[C@H](O)[C@@H](O)[C@H]1Cl [sucralose] (10 µM) | 97% (inactive) |
| Cc1cc(C)nc(NS(=O)(=O)c2ccc(NC(=S)NC(=O)COc3ccc(Br)cc3Cl)cc2)n1 (10 µM) | 108% (inactive) |
| CO[C@@]12[C@H](COC(N)=O)C3=C(C(=O)C(C)=C(N)C3=O)N1C[C@@H]1N[C@@H]12 [mitomycin-C] (10 µM) | 104% (inactive) |
| CCCn1c(=O)c2[nH]c(C3CCCC3)nc2n(CCC)c1=O (10 µM) | 105% (inactive) |
| CC(=O)NCCCOc1ccc(C(=O)N2CCC(N3C(=O)CCc4ccccc43)CC2)cc1 (10 µM) | 102% (inactive) |
| CC(=O)Oc1cc2c(s1)CCN(C(C(=O)C1CC1)c1ccccc1F)C2 (stereo not given) [prasugrel] (10 µM) | 108% (inactive) |
| CC1(C)CCC(C)(C)c2c1cc(C(=O)Nc1cc(F)c(C(=O)O)c(F)c1)c(O)c2Cl (10 µM) | 110% (inactive) |
| CS(=O)(=O)c1cccc(CNc2nc(Nc3ccc4c(c3)CCC(=O)N4)ncc2C(F)(F)F)c1 (0.833333 µM) | 114% (inactive) |
| COc1ccccc1CC(=N)N1C[C@@H]2C(=O)CCC(c3ccccc3)(c3ccccc3)[C@@H]2C1 (10 µM) | 110% (inactive) |
| CCOC(=O)N1CCC(=C2c3ccc(Cl)cc3CCc3cccnc32)CC1 [loratadine] (10 µM) | 90% (inactive) |
| Cc1c(N(C)CS(=O)(=O)O)c(=O)n(-c2ccccc2)n1C [metamizole] (10 µM) | 93.5% (inactive) |
| COc1ccncc1C(=O)NC(=O)Nc1ccc(-c2ccccc2)c(C(F)(F)F)c1 [S1P1-agonist-III] (10 µM) | 100% (inactive) |
| CCCN1CCN(c2ccc(C(=O)NC3(C(=O)NCC#N)CCCCC3)cc2)CC1 [balicatib] (10 µM) | 46% (active) |
| COc1ccc2[nH]cc(C3=CCNCC3)c2c1 (10 µM) | 104% (inactive) |
| CCOC(=O)c1c(C)[nH]c2ccc3c(c12)CN1CCc2cc(OC)ccc2C1O3 (stereo not given) (10 µM) | 28.5% (active) |
| CC(=O)N(O)[C@@H]1c2cc(C#N)ccc2OC(C)(C)[C@H]1O (10 µM) | 59% (active) |
| CCn1cc(C(=O)O)c(=O)c2cc3c(cc21)OCO3 [oxolinic-acid] (10 µM) | 96% (inactive) |
| CC(C)(C)c1ccc(CN(Cc2cccc(OCC(=O)O)c2)S(=O)(=O)c2cccnc2)cc1 [evatanepag] (10 µM) | 97.5% (inactive) |
| O=C(O)c1c(Sc2ccccc2)c2cc(Cl)ccc2n1Cc1ccc(Cl)cc1 (10 µM) | 102% (inactive) |

| Structure (SMILES) | SARS-CoV-2 infection rate |
| --- | --- |
| CCNC(C)CN1CCc2c(c(=O)oc3ccccc23)C1 (stereo not given) (10 µM) | 98% (inactive) |
| CCC/N=C1\S/C(=C\c2ccc(OC[C@H](O)CO)c(Cl)c2)C(=O)N1c1ccccc1C [ponesimod] (10 µM) | 108% (inactive) |
| CC(=O)c1ccc2c(c1)N(CCCN1CCC(CCO)CC1)c1ccccc1S2 [piperacetazine] (10 µM) | 75% (inactive) |
| CCCCCCCCCCCC(=O)O [lauric-acid] (10 µM) | 96.5% (inactive) |
| Nc1nc(Nc2ccc(S(N)(=O)=O)cc2)nn1C(=O)c1c(F)cccc1F (0.833333 µM) | 120% (inactive) |
| Nc1nc(NC2CC2)c2ncn([C@H]3C=C[C@@H](CO)C3)c2n1 (10 µM) | 102% (inactive) |
| O=C(O)CCCNC(=O)c1cccnc1 [pikamilone] (10 µM) | 100% (inactive) |
| CN(C)[C@@H]1CCc2[nH]c3ccc(NC(=O)c4ccc(F)cc4)cc3c2C1 (10 µM) | 70.5% (inactive) |
| COc1nccc(-c2c(-c3ccc(F)cc3)ncn2C2CCNCC2)n1 (10 µM) | 98.5% (inactive) |
| CN(C)CCCC1(c2ccc(F)cc2)OCc2cc(C#N)ccc21 (stereo not given) [citalopram] (10 µM) | 107% (inactive) |
| Fc1ccc(CN2CCC(Nc3ccc(C(F)(F)F)nn3)CC2)cc1F (10 µM) | 110% (inactive) |
| Cn1ncnc1COc1nn2c(-c3cc(F)ccc3F)nnc2cc1C(C)(C)C (10 µM) | 96.5% (inactive) |
| CCc1oc2ccccc2c1C(=O)c1cc(Br)c(O)c(Br)c1 [benzbromarone] (10 µM) | 85.5% (inactive) |
| CC(C)OC(=O)[C@H](C)N[P@](=O)(CO[C@H](C)Cn1cnc2c(N)ncnc21)Oc1ccccc1 [tenofovir-alafenamide] (10 µM) | 106% (inactive) |
| C[C@]12CCC(=O)C=C1CC[C@@H]1[C@@H]2[C@@H](O)C[C@@]2(C)[C@H]1CC[C@]2(O)C(=O)COP(=O)(O)O [hydrocortisone-phosphate] (10 µM) | 98.5% (inactive) |
| N[C@@H]1c2cccnc2[C@H](OC(=O)N2CCC(n3c(=O)[nH]c4ncccc43)CC2)CC[C@H]1c1cccc(F)c1F [rimegepant] (10 µM) | 96.5% (inactive) |
| Cc1cc(C)c2nc(-c3ccccn3)cc(C(=O)Nc3ccc(S(=O)(=O)Nc4onc(C)c4C)cc3)c2c1 (10 µM) | 97% (inactive) |
| O=C1C2CCN(CC2)C1(CO)CO (10 µM) | 83.5% (inactive) |
| N#Cc1c[nH]c2c(C(=O)N3CCN(CCc4ccc(F)cc4)CC3)cccc12 [pruvanserin] (10 µM) | 98.5% (inactive) |
| Nc1ncnc2c1ncn2[C@@H]1O[C@H](COP(=O)(O)OP(=O)(O)OP(=O)(O)OP(=O)(O)OC[C@H]2O[C@@H](n3cnc4c(N)ncnc43)[C@H](O)[C@@H]2O)[C@@H](O)[C@H]1O [diadenosine-tetraphosphate] (10 µM) | 108% (inactive) |
